Most compounds without a hit are left out; they make up all but 2.4% or so of the library.
STAT3 blocker: inhibitors of IL-6 induced STAT3 signaling | actives 0.89% (n = 190,000) | AID 862 | inhibition, % at 5.5 µM | U3A cells, IL-6 STAT3-luciferase reporter, luminescence; host cell line lacks STAT1;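 active means inhibition above the mean inhibition across all screened compounds plus 3 SD, cut at about 44% in these data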;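 further: 0% = DMSO only wells and 100% = 100 µM nifuroxazide control wells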
PPC-1+TRAIL kill: kills PPC-1 cancer cells in the presence of TRAIL; PPC-1 cells + TRAIL, ATPLite viability luminescence; cell killing (% activity), % at 4 µM or 5 µM; actives 0.41% (n = 220,000); AID 1443;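 active means cell killing above 50% in the first pass at 4 µM, then a duplicate retest at 5 µM averaging 50% or more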;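 further: plate controls were cells with TRAIL plus DMSO for no effect and medium-only wells lacking cells for full effect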
STAT1 inh: reduces IFN-gamma driven STAT1 reporter signal | NIH 3T3 STAT1-luciferase reporter, luminescence | inhibition, % at 5.5 µM | actives 0.35% (n = 200,000) | AID 920;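 active means inhibition above a set limit, the mean inhibition across all tested compounds plus 3 SD, cut at about 34% in these data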;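 further: 0% = IFN-gamma with DMSO and 100% = IFN-gamma with 300 µM nifuroxazide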
HSP90 refold inh: inhibitors of HSP90 luciferase refolding in rabbit reticulocyte lysate. actives 0.91% (n = 290,000). AID 1789. inhibition, % at 5.6 µM. luciferase refolding luminescence, 3 h;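 active means inhibition above the screen-wide mean plus 3 SD, computed separately per campaign, cut at about 16% in these data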;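 further: 0% = DMSO wells and 100% = 60 µM geldanamycin wells; inhibitors lower the luminescence because luciferase stays unfolded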
HSF1 inh: HSF1 inhibition; NIH3T3-HGL HSE-luciferase, MG132-induced, luminescence 8 h; hits give low values; actives 0.77% (n = 300,000); activity change, negative = inhibition, % at 7.5 µM (by protocol);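 active means more than half of replicate wells show activity change below -50%, luminescence cut by over half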;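 further: luciferase reports HSF-1 transcriptional activity via heat shock element; 0% = median of DMSO wells and -100% = zero luminescence signal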
TRAIL sens C8: caspase-8 TRAIL sensitization. NB7+C8 cells + TRAIL, ATPlite viability luminescence. inhibition (viability loss, TRAIL sensitization), % at 10 µM. actives 1% (n = 360,000). AID 624354;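 active means compounds causing at least 50% loss of cell viability in the single-dose screen, relative to plate controls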
* marks the source's active call; other numbers are inactive results; . = no result given.

SMILES	STAT3 blocker	PPC-1+TRAIL kill	STAT1 inh	HSP90 refold inh	HSF1 inh	TRAIL sens C8
CCC(=O)N1CCN(c2ccc(NC(=O)c3ccc([N+](=O)[O-])o3)cc2Cl)CC1	-8	31	-35	5	115	70*
CCOC(=O)c1c(NC(=O)COC(=O)c2nccnc2N)sc(C(=O)N(C)C)c1C	.	.	.	.	-51*	-6
CC(C)C[C@H]1CN(CCCC[C@@H]2CNC(=O)C(=O)N2CC2CCCCC2)C(=O)C(=O)N1Cc1ccccc1	.	.	.	.	.	-6
CCOc1ccc(NS(=O)(=O)c2cc(C(=O)N3CCN(c4ccccc4O)CC3)ccc2Cl)cc1	.	.	.	.	.	8
CC(C)C[C@@H]1Cc2[nH][nH]c(=O)c2[C@H](C(C)C)O1	.	.	.	.	.	-11
COc1ccc(C2CC(c3ccc(Br)cc3)=NN2C(=O)CSC2=NN3CCCC(=O)N=C3S2)cc1 (centres undefined)	.	.	.	-6	0	93*
O=C(O)c1cccc(COc2ccccc2Cl)c1	.	25	.	.	-86*	34
CSCCC(NS(=O)(=O)c1cccs1)C(=O)NCc1ccccc1 (centres undefined)	15	23	-1	-3	-52*	5
CC1=NNC(=O)/C1=C\c1cn(-c2ccccc2)nc1-c1ccc(F)cc1	16	22	-17	4	111	86*
Cc1nc2ccc(C(=O)Nc3cccc(OCC(=O)N(C)C)c3)cn2c1N(C)CC1CCCCC1	.	.	.	.	.	16
Cc1cccc(-n2ncc3c(N4CCC(C)CC4)ncnc32)c1	34	22	-47	-1	-8	50*
O=C(C1CCCO1)N1CCN(S(=O)(=O)c2cc(C(F)(F)F)ccc2Cl)CC1 (centres undefined)	.	.	.	.	.	-6
CCOC(=O)N1CCN(C(=O)c2ccc(CS(=O)(=O)c3c(Cl)cccc3Cl)o2)CC1	-2	13	-7	-6	-77*	17
O=C(/C=C/c1ccccc1)c1ccccn1	1	3	-18	-5	20	-5
N#Cc1ccccc1NC(=O)COC(=O)/C=C/c1cn(-c2ccccc2)nc1-c1ccc(Cl)cc1	11	16	1	0	.	61*
CC(C)(C)NC(=O)c1c(F)c(F)c(F)c(F)c1F	4	14	-1	3	-72*	-4
Cc1nn(-c2ccccc2)c2c1C(c1ccncc1)C(C#N)=C(N)O2 (centres undefined)	-1	10	12	2	1	6
N/C(=N\OC(=O)c1cccc(Br)c1)c1ccc(Br)cc1	-18	1	2	-2	9	59*
CCc1nc2ccc(C(=O)N(C)Cc3ccco3)cn2c1N(C)CCCc1ccccc1	.	.	.	.	.	2
O=C(O)c1ccccc1-c1cn2cc(Cl)ccc2n1	6	27	-10	1	1	22
NNC(=O)c1cccc(COc2cccc(Br)c2)c1	5	12	-12	-1	10	-9
CC(C)NC(=O)C1(C)CCN1C(=O)C1(c2ccccc2)CC1 (centres undefined)	.	.	.	.	.	6
O=C(COC(=O)C1(c2ccccc2F)CCCC1)N1CCc2ccccc21	9	11	5	-4	-61*	4
COc1ccc(-c2cc(C(=O)OCC(=O)N3CCOCC3)c3ccccc3n2)cc1	.	.	.	.	.	62*
NC(Cc1ccccc1)c1csc(NC(=O)Nc2ccccc2Oc2ccccc2)n1 (centres undefined)	.	.	.	.	.	75*
SMILES	STAT3 blocker	PPC-1+TRAIL kill	STAT1 inh	HSP90 refold inh	HSF1 inh	TRAIL sens C8
Oc1ccc(Nc2nc3ccccc3nc2Nc2ccc(O)cc2)cc1	34	2	-30	5	-86*	32
Cc1ccc(F)cc1NC(=O)CCNC(=O)c1ccc([N+](=O)[O-])cc1	.	.	.	0	-68*	1
CC[C@@H](C)[C@H](CNC)NC[C@@H](Cc1cccc2ccccc12)NCCc1cccc(C(F)(F)F)c1	.	.	.	1	-4	96*
COc1ccccc1C(=O)Nc1ccc(N2CCCCC2)cc1	-61	36	-43	7	22	58*
N/C(=N\OC(=O)c1ccc(Br)cc1)c1ccccc1	14	2	-56	-3	22	84*
CC(=O)N(c1ccc(Cl)cc1)c1cn(C(C)=O)c2ccccc12	0	13	-2	-4	2	-19
O=C(N/N=C/c1c[nH]c2ccccc12)c1ccccc1	.	.	.	0	7	2
Cc1cccc[n+]1CCCCCCCCCC[n+]1ccccc1C	3	.	1	-5	-7	1
OCCC1CN(Cc2ccc(Oc3ncccn3)cc2)CCN1Cc1ccc(F)c(F)c1 (centres undefined)	.	-3	.	0	-3	9
C[C@H]1CN([C@@H](C)CO)C(=O)c2cc(Br)cnc2O[C@H]1CN(C)C(=O)c1ccccn1	.	.	.	.	.	-12
CC(O)(c1cccc(F)c1)c1nc(-c2ccc(S(C)(=O)=O)cc2)cs1 (centres undefined)	.	.	.	.	.	-14
Cn1c(C(=O)O)c(CC(=O)Nc2ccc3c(c2)OCCO3)c2ccccc21	12	-13	2	5	-66*	-3
CCc1ccc(NC2=CC(=O)C(=O)c3ccccc32)cc1	.	.	.	.	.	93*
C/C(=N\Nc1nc2c(s1)CCCC2)c1ccccc1	-101	12	-53	16*	-4	11
Cn1c(CC(O)c2nc3ccccc3n2C)nc2ccccc21 (centres undefined)	.	.	.	.	.	-20
COc1ccc(C(=O)NC2CCN(C(=S)Nc3cc(C)cc(C)c3)CC2)cc1	0	15	-2	1	-8	-8
CC(C)NC(=O)C1(C)CSCC(=O)N1C1CCN(Cc2ccccc2)CC1 (centres undefined)	.	.	.	.	.	-3
COc1cccc(NC(=S)N(CCC(C)C)C2CCN(C(C)=O)CC2)c1	.	.	.	2	-76*	5
Cc1cc(O)ccc1-c1cc(C(=O)NCc2ccc(F)cc2)[nH]n1	.	.	.	.	.	15
CCOc1ccc(/C=C/C(=O)c2c(O)cc(C)oc2=O)cc1	.	.	.	-3	16	66*
COC1=CC(=O)c2c(ccc3ncnc(N)c23)C1=O	.	.	.	.	.	92*
CC(=O)NC(c1cccc(F)c1)c1nc(-c2cccc(C(F)(F)F)c2)cs1 (centres undefined)	.	.	.	.	.	4
O=C(NNC(=O)c1cc(OCC(F)(F)F)ccc1OCC(F)(F)F)c1cccc(C(F)(F)F)c1	-2	-14	-10	-1	-23	52*
COc1ccc(CCC(=O)Nc2ccc(S(=O)(=O)N3CCOCC3)cc2)cc1OC	.	.	.	.	.	-19
COC(=O)c1ccc2c(c1C(=O)OC)CN(S(=O)(=O)C(C)(C)C)[C@H]2CCO	.	.	.	.	.	5
CCC(CC)C(=O)N1CC(=O)Nc2ccc(F)cc2C1c1ccccc1 (centres undefined)	.	.	.	-1	8	13
O=S(=O)(c1ccccc1)c1nnn2c1nc(NC1CCN(Cc3ccccc3)CC1)c1ccccc12	.	.	.	1	-5	76*
S=C(NCCc1ccccc1)N1CCN(Cc2ccc(Cl)c(Cl)c2)CC1	5	-3	-1	2	-62*	-5
